From PubChem BioAssay (NCATS)
Inconclusive results are not listed. Where a call stands in place of a potency, no number is given. Unmarked numbers belong to inactive results. The source made the active and inactive calls. The call rests on the fitted dose curve; in most records, active means well fitted inhibition curve with a large enough effect; inconclusive means small, poorly fitted or top-dose-only effect; inactive means no such curve, though single readings can be large or run the other way. Where a SMILES comes first, the peptide text is derived from it.

Assay: Primary qHTS for small molecule stabilizers of the endoplasmic reticulum resident proteome: Secreted ER Calcium Modulated Protein (SERCaMP) assay (AID 1508630)
Conditions: SH-SY5Y GLuc-SERCaMP (Gaussia luciferase released on ER calcium loss) secretion, thapsigargin, luminescence; series mostly up to 38.4 µM
Excerpt: Assay Provider: Brandon K. Harvey Ph.D.
National Institute on Drug Abuse, National Institutes of Health, Baltimore, MD
Endoplasmic reticulum (ER) dysregulation is associated with human pathologies including neurodegenerative, cardiovascular, muscular, and diabetic conditions. Maintenance of ER calcium is critical for functions of the ER and its depletion can lead to loss of ER resident proteins, in a process termed exodosis. Therapeutic compounds capable of attenuating the redistribution of ER proteins under pathological conditions may slow or stop disease progression. To identify such compounds, we performed a quantitative high-throughput screen (qHTS) using the SERCaMP assay, which monitors secretion of ER resident proteins triggered by calcium depletion.
SERCaMP was initially developed as a reporter of ER calcium homeostasis using a Gaussia luciferase with a modified signal peptide and carboxy-terminus (GLuc-SERCaMP), modifications that confer secretion of the reporter in response to ER calcium depletion (Henderson et al., 2014). The assay was used to screen 9,501 compounds, including a collection of drugs approved by the FDA (US), EMA (EU), NHI (Japan), and HC (Canada) regulatory agencies (Huang et al., 2011). Since the SERCaMP reporter reflects the exodosis phenomenon (Trychta et al., 2018a), compounds identified in the screen have the potential to prevent exodosis by different mechanisms such as stabilizing ER calcium or augmenting ERS retrieval.
1. Henderson, M.J., Wires, E.S., Trychta, K.A., Richie, C.T., and Harvey, B.K. (2014). SERCaMP: a carboxy-terminal protein modification that enables monitoring of ER calcium homeostasis. Mol Biol Cell 25, 2828-2839.
2. Huang, R., Southall, N., Wang, Y., Yasgar, A., Shinn, P., Jadhav, A., Nguyen, D.T., and Austin, C.P. (2011). The NCGC pharmaceutical collection: a comprehensive resource of clinically approved drugs enabling repurposing and chemical genomics. Sci Transl Med 3, 80ps16.
3. Trychta, K.A., Back, S., Henderson, M.J., and Harvey, B.K. (2018a). KDEL Receptors Are Differentially Regulated to Maintain the ER Proteome under Calcium Deficiency. Cell Rep 25, 1829-1840 e1826.
SEQUENCE No. (1, 2, 3, etc.); […] (e.g., Cells, Incubation, Reagent, etc.); VALUE and DESCRIPTION.
1; Reagent; 5 uL; 1000 SH-SY5Y cells per wells
3; Compound; 23 nL; Control inhibitor / compound library
5; Reagent; 100 nM; Thapsigargin
7; Reagent; 1 uL; 0.5x coelenterazine
8; Detection; Luminescence; ViewLux imaging system
NOTES (numbers refer to sequence above)
1; SH-SY5Y human neuroblastoma cells stably expressing GLuc-SERCaMP (SH-SY5Y-GLuc-ASARTDL) cells were seeded in 1,536 well white tissue culture treated plates (Corning, Cat# 7464) in DMEM-high glucose-sodium pyruvate (ThermoFisher Scientific, Cat #10569) supplemented with 10% bovine growth serum (Hyclone), 10 U/ml penicillin (Gibco), 10 ug/ml streptomycin (Gibco), and 20 mM HEPES.
2; Assay plates were incubated for 5 hour at 37C in a humidified incubator containing 5% CO2.
3; qHTS libraries (23 nl, final concentrations of 1.53 uM, 7.67 uM, 38.3 uM) or controls (neutral control: DMSO, positive control: dantrolene) were added using a Kalypsis pin-tool Robotic System equipped with 1536 pinheads.
4; Cells were then incubated for 16 hours at 37C, 5% CO2.
5; Thapsigargin was added at 100 nM to deplete ER calcium stores.
6; Cells were incubated for 4 hour (37 °C, 5% CO2)
7; Gaussia luciferase in the medium was measured by adding 1 ul of 0.5x coelenterazine (final concentration 0.07x) prepared in Gaussia Luciferase Glow Assay Buffer (Pierce), without addition of the Cell Lysis Buffer Reagent.
8; Luminescence was measured using a ViewLux […] CCD imaging system (Perkin Elmer) equipped with clear filters. […] The same controls were also used for the calculation of the Z' factor, a measure of assay quality control, as previously described (Zhang et al., 1999). […]

Row | Structure (SMILES) | Potency | activity change, negative = inhibition
1 | CN1CCc2cc(O)cc3c2C1Cc1ccc(O)c(O)c1-3 (stereo not given) | inactive | –
2 | CC(C)(C)c1o[nH]c(=O)c1C[C@H](N)C(=O)O | inactive | –
3 | CC(C)[C@@H]1CN[C@H](C(=O)O)[C@@H]1CC(=O)O | inactive | –
4 | N#CC(C#N)=Cc1cc(O)c(O)c([N+](=O)[O-])c1 | inactive | –
5 | C[C@]12CC[C@H]3[C@@H](C[C@H](F)C4=CC(=O)CC[C@@]43C)[C@@H]1CC[C@@H]2O | inactive | –
6 | COc1cccc2c1cc([N+](=O)[O-])c1c(C(=O)O)cc3c(c12)OCO3 | inactive | –
7 | C/C(=C\[C@@H](N)C(=O)O)CP(=O)(O)O | inactive | –
8 | CC(C)(Cc1c[nH]c2ccc(Cl)cc12)NCCOc1ccccc1OCC1CC1 | inactive | –
9 | CCN1C[C@]2(COC)[C@H](O)C[C@H](OC)[C@]34C1C([C@H](OC)[C@H]23)[C@]1(OC(C)=O)C2[C@@H](OC(=O)c3ccccc3)C(O)(C[C@H]24)[C@@H](OC)[C@@H]1O | inactive | –
10 | NCCc1ccccc1 | inactive | –
11 | C[C@@H]1O[C@@H](O[C@H]2C[C@@H](O)[C@]3(CO)[C@@H]4C(CC[C@]3(O)C2)[C@@]2(O)CC[C@H](C3=CC(=O)OC3)[C@@]2(C)C[C@H]4O)[C@H](O)[C@H](O)[C@H]1O (stereo not given in full) | inactive | –
12 | CN(CCCC(=O)c1cccnc1)N=O | inactive | –
13 | COC(=O)/C=C\C(=O)N[C@@H]1CC[C@@]2(O)[C@H]3Cc4ccc(O)c5c4[C@@]2(CCN3CC2CC2)[C@@H]1O5 | inactive | –
14 | CCN1C[C@]2(COC(=O)c3ccccc3N3C(=O)CC(C)C3=O)CC[C@H](OC)[C@@]34C5C[C@@H]6[C@@H](OC)C[C@@](O)(C5[C@H]6OC)[C@](O)([C@@H](OC)C23)[C@@H]14 (stereo not given in full) | inactive | –
15 | CC(=O)C1CCC2C3CCC4CC(C)(O)CCC4(C)C3CCC12C (stereo not given) | inactive | –
16 | CC(C)C[C@H](NC(=O)[C@H](Cc1ccccc1)NC(=O)CNC(=O)[C@H](CS)N(C(=O)[C@@H](N)Cc1ccc(O)cc1)C(C)(C)C)C(=O)N([C@H](C(=O)O)[C@H](C)O)C(C)(C)C (HELM PEPTIDE1{Y.[CC(C)(C)N([C@@H](CS)C(=O)[*:2])[*:1]].G.F.L.[C[C@H](O)[C@@H](C(=O)O)N(C(C)(C)C)[*:1]]}$$$$V2.0) | – | -10.6% [at 3.88 µM]
17 | CCN1C[C@]2(COC(=O)c3ccccc3N3C(=O)C[C@H](C)C3=O)CC[C@H](OC)[C@@]34[C@@H]5C[C@H]6[C@H](OC)[C@H]5[C@](O)(C[C@@H]6OC)[C@@](O)([C@@H](OC)[C@@H]23)[C@@H]14 | inactive | –
18 | C[C@@H](Cc1ccc(OCC(=O)O)cc1)NC[C@H](O)c1cccc(Cl)c1 | inactive | –
19 | N[C@@]1(C(=O)O)CC[C@H](C(=O)O)C1 | inactive | –
20 | CC1=C(O)C(=O)[C@@H]2O[C@@H]2C1=O | inactive | –

Row | Structure (SMILES) | Potency | activity change, negative = inhibition
21 | C=C1[C@@H](C)[C@H]2[C@H](Cc3ccccc3)NC(=O)[C@]23[C@H](OC(C)=O)/C=C/[C@](C)(O)C(=O)[C@@H](C)C/C=C/[C@H]3[C@@H]1O | inactive | –
22 | N#Cc1c(Oc2cccc(OS(=O)(=O)CCCC(F)(F)F)c2)cccc1C(F)(F)F | inactive | –
23 | CNCC/C=C/c1cccnc1 | inactive | –
24 | O=C1CS[C@@H](c2ccccc2Cl)c2cc(Cl)ccc2N1 | inactive | –
25 | C[C@]12CCC3C(CC[C@H]4C[C@H](O)CC[C@]34C)[C@@H]1CC[C@@H]2C(=O)CO (stereo not given in full) | inactive | –
26 | CN(C(=O)Cc1ccc(Cl)c(Cl)c1)C(CN1CCCC1)c1cccc(N=C=S)c1 (stereo not given) | inactive | –
27 | Cc1o[nH]c(=O)c1C[C@@H](N)C(=O)O | inactive | –
28 | NC(N)=Nc1ccc2[nH]c3c(c2c1)C[C@]1(O)[C@@H]2Cc4ccc(O)c5c4[C@]1(CCN2CC1CC1)[C@@H]3O5 | inactive | –
29 | CN(C(=O)Cc1ccccc1)[C@H](CN1CCCC1)c1ccccc1 | inactive | –
30 | CCCCCCCCCCCCCCCC(=O)OC[C@H](COP(=O)([O-])OCC[N+](C)(C)C)OC(C)=O | – | -14.9% [at 3.88 µM]
31 | c1cncc(C2CCCCN2)c1 (stereo not given) | inactive | –
32 | C[C@H](N)Cc1c[nH]c2ccc(O)cc12 | inactive | –
33 | CC1CCC2C(C)C(=O)OC3O[C@]4(C)CCC1[C@@]32OO4 (stereo not given in full) | inactive | –
34 | CC(C)C[C@H](NC(=O)[C@H](Cc1ccccc1)NC(=O)CNC(=O)[C@H](CO)NC(=O)[C@@H](N)Cc1ccc(O)cc1)C(=O)N[C@H](C(=O)O)[C@H](C)O | – | -28.8% [at 3.88 µM]
35 | CCCC[C@@H](C)[C@@H](OC(=O)C[C@@H](CC(=O)O)C(=O)O)[C@H](C[C@@H](C)C[C@H](O)CCCC[C@@H](O)C[C@H](O)[C@H](C)N)OC(=O)C[C@H](CC(=O)O)C(=O)O | inactive | –
36 | Nc1ncnc2c1ncn2[C@@H]1O[C@H](COP(=O)(O)CP(=O)(O)O)[C@@H](O)[C@H]1O | inactive | –
37 | CCCCC/C=C\C[C@@H](/C=C/C=C\C/C=C\CCCC(=O)O)OO | – | -39.3% [at 0.478 µM]
38 | NC[C@H](CP(=O)(O)O)c1ccc(Cl)cc1 | inactive | –
39 | CCCCCCCCCOc1ccc2[nH]cc(CCN)c2c1 | inactive | –
40 | COc1ccc2c(CCN)c[nH]c2c1 | inactive | –
